Records with an inconclusive call do not appear. Active and inactive are the calls of the source. Unless noted, calls come from the whole dose curve; as a rule, active = well fitted curve in the direction sought with a large enough effect; inconclusive = small, poorly fitted or top-dose-only effect, or another doubt; inactive = no such curve, though single readings can be large; an effect the other way counts as inactive or inconclusive. Where a SMILES comes first, the peptide text is derived from it. [ ]: non-standard residue; d: D form. ξ: configuration not given here. ξLac(3-iPr) = CC(C)CC(O)C(=O)O; NMeV = CN[CH](C(=O)O)C(C)C; NMeA = CN[CH](C)C(=O)O; βAla = NCCC(=O)O
How the values were obtained:
[1] = P-glycoprotein substrates identified in KB-8-5-11 adenocarcinoma cell line, qHTS therapeutic library screen (AID 1346987); note: nearly all actives have a fitted effect of over 65% in size; note: potency is the fitted concentration of half-maximal effect
Summary of the method: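 KB-8-5-11, a colchicine-selected P-gp-overexpressing KB-3-1 subline, was grown without colchicine for the assay. Cells were seeded at 500 cells/well, dosed in concentration-response and incubated 72 h at 37 degree C, 5% CO2. Viability was read by CellTiter-Glo luminescence.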

[2] = tested on: Zika virus NS2B-NS3 protease (unlinked complex); assay: Primary screen GU Rhodamine qHTS for Zika virus inhibitors: Unlinked NS2B-NS3 protease assay (AID 1347159); note: % is set by controls: 0 for no effect and ±100 for the full control effect; nearly all actives have a fitted effect of over 60% in size
Summary of the method: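 Percent inhibition derives from the 15-min fluorescence change (ex 480, em 540 nm), normalized to no-enzyme and no-inhibitor wells. Reactions contained 25 nM NS2B-NS3 complex and 1.5 microM substrate in 10 mM Tris-HCl pH 8.0.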

[3] = Primary qHTS for inhibitors of nuclear receptor binding SET domain protein 2 (NSD2) in an isogenic RCH-ACV NSD2 p.E1099K mutant (9B) (AID 1645876); note: nearly all actives have a fitted effect of over 70% in size; note: potency is the fitted concentration of half-maximal effect
NIH3T3 = assay: Cytotoxic Profiling of Annotated Libraries Using Quantitative High-Throughput Screening (AID 1296008); conditions: Five cell lines viability, CellTiter-Glo ATP luminescence, 48-72 h; max response: stronger effect = lower value; note: nearly all actives have a fitted effect of over 60% in size; note: potency is the fitted concentration of half-maximal effect; for max response: % is set by controls: 0 for no effect and ±100 for the full control effect
Summary of the method: (§1)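 Compounds were pin-transferred onto cells and incubated 48 or 72 hr at 37 degree Celsius, 95% humidity. CellTiter-Glo was added, plates sat 10 min at room temperature, then ATP-coupled luminescence was imaged as the viability read-out.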

SKOV3 = assay: Primary qHTS to identify gynecologic anti-cancer compounds using libraries of approved drugs and bioactive compounds (AID 1345084); conditions: Gynecologic cancer cell panel viability, ATPlite luminescence, 48 h; series mostly up to 57.5 µM; note: nearly all actives have a fitted effect of over 55% in size; note: potency is the fitted concentration of half-maximal effect
Summary of the method: (§2)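 Luminescence from the ATPlite ATP-monitoring reagent indicates viable cell number; lower signal means cytotoxicity. Cells received compound 16 h after seeding and were exposed for 48 h across five concentrations.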

HaCat [4] = assay: Cytotoxic Profiling of Annotated Libraries Using Quantitative High-Throughput Screening (AID 1296008); conditions: Five cell lines viability, CellTiter-Glo ATP luminescence, 48-72 h; max response: stronger effect = lower value; note: nearly all actives have a fitted effect of over 60% in size; note: potency is the fitted concentration of half-maximal effect; for max response: % is set by controls: 0 for no effect and ±100 for the full control effect
Summary of the method: as §1

HACAT [5] = assay: qHTS assay to identify novel small-molecules to repurpose for Merkel cell carcinoma treatment (AID 1296009); conditions: MCC and control cell lines, CellTiter-Glo viability, 72 h; at 44.8 µM (top of the series) unless noted; note: nearly all actives have a fitted effect of over 60% in size
Summary of the method: (§3)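 qHTS format: cells treated with library compounds in DMSO across 8 (NPC) or 11 (MIPE) concentrations. Readout after 72 hr at 37 degree celsius was CellTiter-Glo luminescence.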

HeLa = assay: Primary qHTS to identify gynecologic anti-cancer compounds using libraries of approved drugs and bioactive compounds (AID 1345084); conditions: Gynecologic cancer cell panel viability, ATPlite luminescence, 48 h; series mostly up to 57.5 µM; note: nearly all actives have a fitted effect of over 55% in size; note: potency is the fitted concentration of half-maximal effect
Summary of the method: as §2

[6] = target: Cytochrome P450 2D6 (Homo sapiens) (UniProt P10635); assay: Cytochrome P450 family 2 subfamily D member 6 (CYP2D6) small molecule antagonists: luciferase biochemical (cell-free) qHTS assay (AID 1645840; active = well fitted curve in the direction sought with a large enough effect in the repeat runs; an effect the other way counts as inactive or inconclusive; note: % is set by controls: 0 for no effect and ±100 for the full control effect; nearly all actives have a fitted effect of over 55% in size)
Sequence of Cytochrome P450 2D6 (Homo sapiens) (P10635 whole entry, looked up): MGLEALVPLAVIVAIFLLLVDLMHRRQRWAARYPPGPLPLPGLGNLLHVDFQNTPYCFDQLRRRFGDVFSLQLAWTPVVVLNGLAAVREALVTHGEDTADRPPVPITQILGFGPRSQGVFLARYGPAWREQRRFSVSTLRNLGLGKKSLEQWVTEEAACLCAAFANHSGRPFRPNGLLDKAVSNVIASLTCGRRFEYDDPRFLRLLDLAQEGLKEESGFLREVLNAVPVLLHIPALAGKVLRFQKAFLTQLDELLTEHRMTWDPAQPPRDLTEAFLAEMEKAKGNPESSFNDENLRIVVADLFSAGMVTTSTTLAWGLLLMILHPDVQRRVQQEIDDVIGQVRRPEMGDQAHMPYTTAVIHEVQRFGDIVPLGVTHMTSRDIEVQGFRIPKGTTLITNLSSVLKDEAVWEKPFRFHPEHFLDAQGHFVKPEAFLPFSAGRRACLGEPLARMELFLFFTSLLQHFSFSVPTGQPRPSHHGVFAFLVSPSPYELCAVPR
Summary of the method: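 P450-Glo luminescent screen: recombinant CYP2D6 enzyme–proluciferin substrate mix preincubated with compound 10 min at room temperature, then NADPH regeneration added for 1 h at room temperature. Detection reagent added for 20 min; luciferin light read as relative luminescence units.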

[7] = target: Cytochrome P450 2C9 (Homo sapiens) (UniProt P11712); assay: Cytochrome P450 family 2 subfamily C member 9 (CYP2C9) small molecule antagonists: luciferase biochemical (cell-free) qHTS assay (AID 1645842; active = well fitted curve in the direction sought with a large enough effect in the repeat runs; an effect the other way counts as inactive or inconclusive; note: potency is the fitted concentration of half-maximal effect; nearly all actives have a fitted effect of over 55% in size)
Sequence of Cytochrome P450 2C9 (Homo sapiens) (P11712 whole entry, looked up): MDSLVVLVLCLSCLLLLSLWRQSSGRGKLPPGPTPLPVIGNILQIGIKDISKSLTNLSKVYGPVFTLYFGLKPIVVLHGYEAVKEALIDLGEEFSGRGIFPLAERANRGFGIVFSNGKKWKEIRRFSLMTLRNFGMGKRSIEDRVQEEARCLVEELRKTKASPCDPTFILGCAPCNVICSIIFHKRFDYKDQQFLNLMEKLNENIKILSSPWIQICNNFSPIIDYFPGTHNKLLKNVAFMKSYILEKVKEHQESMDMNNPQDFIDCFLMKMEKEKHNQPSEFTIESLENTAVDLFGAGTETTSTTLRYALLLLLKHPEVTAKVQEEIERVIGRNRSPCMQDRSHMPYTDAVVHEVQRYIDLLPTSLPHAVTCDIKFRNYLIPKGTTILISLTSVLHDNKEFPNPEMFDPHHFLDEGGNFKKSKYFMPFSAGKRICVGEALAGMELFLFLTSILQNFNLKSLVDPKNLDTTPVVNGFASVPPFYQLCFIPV
Summary of the method: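 Luminescence, after 20 min with luciferin detection reagent, reflected CYP2C9 turnover during a 1 h NADPH-driven reaction at 37C. Enzyme-substrate mix contained 0.4% bovine serum albumin and was preincubated with compound 10 min at room temperature.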

[8] = Primary qHTS for inhibitors of nuclear receptor binding SET domain protein 2 (NSD2) in an RCH-ACV wild type WT cells (2C) (AID 1645877); note: nearly all actives have a fitted effect of over 70% in size; note: potency is the fitted concentration of half-maximal effect
HEK293 = assay: Cytotoxic Profiling of Annotated Libraries Using Quantitative High-Throughput Screening (AID 1296008); conditions: Five cell lines viability, CellTiter-Glo ATP luminescence, 48-72 h; max response: stronger effect = lower value; note: nearly all actives have a fitted effect of over 60% in size; note: potency is the fitted concentration of half-maximal effect; for max response: % is set by controls: 0 for no effect and ±100 for the full control effect
Summary of the method: as §1

CRL-7250 = normal cell line; assay: qHTS assay to identify novel small-molecules to repurpose for Merkel cell carcinoma treatment (AID 1296009); conditions: MCC and control cell lines, CellTiter-Glo viability, 72 h; series mostly up to 92 µM; note: nearly all actives have a fitted effect of over 60% in size
Summary of the method: as §3

[9] = qHTS drug screen for cell cycle checkpoint inhibitors in PARPi-resistant BRCA-mutant ovarian cancer cell lines. (AID 1963452; calls by dose curve; note: potency is the fitted concentration of half-maximal effect); conditions: PEO1/OlaR viability, CellTiter-Glo luminescence, 96 h; for Z-AUC: stronger effect = lower value
Summary of the method: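 PEO1, PEO4 and PEO1/OlaR ovarian cancer cells, 600 per well, exposed 96 h at 37C to a dilution series. Viability read by CellTiter-Glo luminescence, normalized to DMSO and empty wells; activity summarized as Z-AUC.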

C/C=C(\C)C(=O)O[C@H]1CC2C(=C1C)[C@H]1OC(=O)[C@](C)(O)[C@]1(O)[C@H](OC(=O)CCC)C[C@@]2(C)OC(C)=O (stereo partly specified)
inactive: Potency [1] | Potency [2] | Potency (SKOV3)
active: Potency [3] 1000 nM | Potency (NIH3T3) 4470 nM

C=C1C(=O)OC2/C=C(\COO)CC/C=C(\COC(C)=O)CC(OC(=O)C(C)CC)C12 (stereo unspecified)
active: Potency [3] 6320 nM
inactive: outcome (HaCat [4]) | outcome (HACAT [5]) inactive [at 17.4 µM] | Potency (HeLa)

Cc1ccc(Cn2nc(C(=O)N[C@@H]3C(C)(C)[C@@H]4CC[C@@]3(C)C4)cc2-c2ccc(Cl)c(C)c2)cc1
active: Potency [7] 2680 nM
inactive: Potency [1] | Potency [2] | Potency [6] | Potency [3] | Potency [8] | max response (NIH3T3) -3.82% | Potency (HeLa) | Potency (SKOV3)

C[C@@H]1O[C@@H](O[C@H]2CC[C@@]3(C)C(CC[C@@H]4C3CC[C@]3(C)[C@@H](C5=CC(=O)OC5)CC[C@]43O)C2)[C@H](O)[C@H](O)[C@H]1O (stereo partly specified)
active: Potency [1] 709 nM | Potency [3] 200 nM | Potency [8] 632 nM | Potency (HEK293) 632 nM | Potency (HaCat [4]) 2820 nM | Potency (HeLa) 2000 nM | Potency (SKOV3) 2000 nM
inactive: Potency [2] | max response (NIH3T3) -2.8%

COC(=O)[C@@]1(C)C(=O)C=C[C@]2(C)c3c(O)cc(C(C)C)cc3[C@H](O)[C@@H](OC(C)=O)C12 (stereo partly specified)
inactive: Potency [2] | outcome (HaCat [4]) | max response (NIH3T3) -1.38% | Potency (CRL-7250) | outcome (HACAT [5]) inactive [at 17.4 µM] | Potency (SKOV3)

C/C(=C\c1csc(C)n1)[C@@H]1C[C@@H]2O[C@@H]2CCC[C@H](C)[C@H](O)[C@@H](C)C(=O)C(C)(C)[C@@H](O)CC(=O)O1
-2.36: Z-AUC ([9]; measured here: PEO4 Z-AUC)
active: Potency [1] 5.8 nM | Potency [3] 37.2 nM | Potency [8] 26.3 nM | Potency [9] 8.7 nM | Potency (HEK293) 6.5 nM
-2.45: Z-AUC ([9]; measured here: PEO1 parental Z-AUC)

CCC(C)C1NC(=O)C2CCCN2C(=O)C(CC(C)C)OC(=O)CCNC(=O)C(C)N(C)C(=O)C(C(C)C)N(C)C1=O (stereo unspecified) (cyclo([ξLac(3-iPr)]PI[NMeV][NMeA][βAla]); configuration not given here)
inactive: Potency [1] | Potency [2] | max response (HaCat [4]) -9.99% | Potency (HeLa)
active: Potency [3] 2710 nM | Potency [8] 1920 nM

— PubChem BioAssay (NCATS)
